Assay outcomes: PubChem BioAssay, National Center for Advancing Translational Sciences (NCATS)
Sampled rows, rich in hits. Any-hit rate of the full collection: about 10%.
Lamin A splicing – changes lamin A minigene splicing in HeLa cells; AID 1487; actives 0.01% (n = 200,000); Potency, µM (top dose mostly 46.1 µM), for the others: at the highest dose ratio change, negative = inhibition, hits mostly inhibitors; HeLa LMNA splicing GFP/RFP minigene ratio, 48 h; active = well fitted inhibition curve with a large enough effect in the signal ratio, with a control signal flat, not every such curve was filed as active; inconclusive = small, poorly fitted or top-dose-only effect, or effect the other way, or a change in a side signal; the % refers to the signal ratio; also: potency is read from the fitted curve at half-maximal effect
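Read-out is the ratio of GFP to DsRed2 object intensity, acquired by 488 nm laser-scanning cytometry on HeLa lamin A-EGFP minigene reporter cells. Compound incubation 48 hrs at 37 °C in Opti-MEM with 2% FBS; DMSO 0.5% final.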
HPGD block – blocks human HPGD enzyme activity | Potency, µM, for the others: at the highest dose activity change, negative = inhibition, most hits filed as inhibitors | actives 4.3% (n = 150,000) | P15428 | purified HPGD, NADH fluorescence kinetic, PGE2 substrate | AID 894; also: potency is read from the fitted curve at half-maximal effect
Target sequence (P15428 whole entry, looked up): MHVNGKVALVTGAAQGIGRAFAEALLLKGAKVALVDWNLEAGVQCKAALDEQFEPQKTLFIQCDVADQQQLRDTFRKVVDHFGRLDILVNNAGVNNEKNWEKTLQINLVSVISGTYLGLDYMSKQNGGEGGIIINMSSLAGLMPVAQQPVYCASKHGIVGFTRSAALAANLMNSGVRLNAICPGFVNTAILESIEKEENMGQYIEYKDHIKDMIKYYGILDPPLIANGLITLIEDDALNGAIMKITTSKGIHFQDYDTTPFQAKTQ
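20 nM HPGD preincubated 15 min at room temperature with compound in 50 mM Tris-HCl pH 8, 0.01% Tween 20. Started with 1 mM NAD+ and 30 uM prostaglandin E2; NADH fluorescence (360/450 nm) read 5 times over 30-s intervals, last minus first.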
PNC assembly inh – blocks assembly of the perinucleolar compartment; actives 3.1% (n = 140,000); PC3M PTB-GFP, PNC prevalence imaging, 16 h; active compounds read low; activity change (PNC), negative = inhibition, % at 10 µM;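 active = readout at or below -70, meaning at least 70% loss of cells showing the perinucleolar compartment, a nuclear body marking cancer cells; inconclusive = readout between -30 and a set limit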;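 also: plate controls were DMSO wells for no effect and camptothecin positive control wells for full effect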
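Compounds are pinned in duplicate onto adhered PC3M cells stably expressing GFP-tagged PTB and incubated 16 h at 37 C. Cells are then fixed, nuclei stained with Hoechst, and PNC-positive cells counted.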
ALDH1A1 inh – blocks purified human ALDH1A1 activity. P00352. Purified ALDH1A1, NADH fluorescence, propionaldehyde substrate. Potency, µM (series often up to 75.3 µM), for the others: top-dose activity, negative = inhibition, hits mostly inhibitors. actives 7.3% (n = 220,000). AID 1030;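 also: potency is read from the fitted curve at half-maximal effect; plate controls were no enzyme wells and a reference inhibitor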
Target sequence (P00352 whole entry, looked up): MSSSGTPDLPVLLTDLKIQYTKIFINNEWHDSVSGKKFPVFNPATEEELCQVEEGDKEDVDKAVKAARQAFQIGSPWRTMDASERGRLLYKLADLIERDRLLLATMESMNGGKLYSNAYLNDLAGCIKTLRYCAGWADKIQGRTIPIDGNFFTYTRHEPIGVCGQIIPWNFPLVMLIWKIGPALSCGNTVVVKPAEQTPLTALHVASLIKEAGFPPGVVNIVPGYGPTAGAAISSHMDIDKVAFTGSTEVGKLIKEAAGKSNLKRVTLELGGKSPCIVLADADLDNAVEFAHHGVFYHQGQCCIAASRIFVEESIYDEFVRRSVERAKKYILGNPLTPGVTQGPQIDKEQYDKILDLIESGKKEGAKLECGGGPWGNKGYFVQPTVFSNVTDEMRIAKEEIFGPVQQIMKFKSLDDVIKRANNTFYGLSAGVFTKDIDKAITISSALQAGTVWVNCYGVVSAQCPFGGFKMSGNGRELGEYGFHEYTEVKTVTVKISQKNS
Luc counter – Kinase-Glo luciferase inhibition (counter-screen) | Q27757 | Potency, µM (highest dose often 38.3 µM), for inactives: top-dose activity change, negative = inhibition, hits mostly inhibitors | Kinase-Glo luciferase, ATP luminescence, 8 min | actives 0.28% (n = 200,000) | AID 1379; active = well fitted inhibition curve with a large enough effect; inconclusive = small, poorly fitted or top-dose-only effect; also: potency is read from the fitted curve at half-maximal effect; nearly all actives have a fitted effect of over 60% in size
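Luminescence was the read-out, taken after 8-minute incubation at ambient temperature. Luciferase turned over luciferin with 10 uM ATP in imidazole pH 7.2 buffer containing KCl, MgCl2, Tween 20 and BSA.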
IMPase cell inh – IMPase inhibition in cells; P97697; 120,000 tested, under 10 active; inhibition (IP1 accumulation), % at 46.1 µM; CHO-M1 cells, IP1 accumulation, HTRF TR-FRET ratio; active = well fitted curve in the direction sought with a large enough effect in the signal ratio, not every such curve was filed as active; inconclusive = small, poorly fitted or top-dose-only effect, or a change in a side signal; inactive = no such curve, though single readings can be large or run the other way; the % refers to the signal ratio;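 also: cells stimulated with carbachol in lithium chloride buffer; plate controls were DMSO basal wells for no effect and reference inhibitor wells for full effect; higher means more IMPase inhibition seen as more IP1 and lower FRET ratio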
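CHO-M1 cells (CHO stably expressing M1 receptor), compound up to 46 uM final, stimulated with carbachol (50 uM as added) in buffer with 50mM LiCl, pH 7.4, 30 min at 37C. Cytosolic IP1 read by TR-FRET; AC50 from Hill fits.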
The depositor's hits bear a star; ? = inconclusive; nt = no result given; ! = a repeat was not active; [ ] = remark or other dose. Unless noted, calls follow the shape of the dose curve; as a rule, active = well fitted inhibition curve with a large enough effect (not every such curve was filed as active); inconclusive = small, poorly fitted or top-dose-only effect, or another doubt; inactive = no such curve, though single readings can be large or run the other way. Unless noted, % is scaled to controls: 0 for no effect and ±100 for the full control effect.

SMILES | Lamin A splicing | HPGD block | PNC assembly inh | ALDH1A1 inh | Luc counter | IMPase cell inh
CCOc1ccc(/C=C/C2=CC(C)(C)NC(=S)N2)cc1 | nt | nt | nt | 13µM* | -2% | nt
CCOC(=O)c1[nH]c2c(c1C)C(=O)CC(c1ccc(F)cc1)C2 (stereo not given) | ? | -4% | -95* | 7% | 1% | 3
Cc1nn(-c2ccccc2)c2sc(C(=O)Nc3cccc(O)c3)cc12 | nt | nt | nt | nt | nt | 9
CC(C)(C)c1ccc(/C=C/C(=O)c2ccc(NC3=NCCCS3)cc2)cc1 | ? | 20µM* | -1 | 20% | 4% | 3
O=c1c(O)c(-c2ccc(O)cc2)oc2ccc(O)cc12 | nt | -19% | nt | -13% | 2% | 1
Cn1c(Cc2csc(N)n2)nnc1SCC(=O)NCc1ccccc1 | 1% | -10% | -92* | 28µM* | -1% | -6
CN1CCN(c2ncc3nc(CCc4ccccc4)c(=O)n(Cc4ccc(F)cc4)c3n2)CC1 | nt | ? | nt | ? | -2% | nt
CS/C(=N\S(=O)(=O)c1cccs1)NC(=O)CSc1nc2ccccc2s1 | -7% | 25µM* | 14 | 28µM* | -3% | 17
O=S(=O)(c1ccc(Cl)s1)N1CCN(Cc2ccccc2)CC1 | ? | -8% | -83* | 6% | -1% | 5
O=C(Nc1ccccc1N1CCCC1)c1cccnc1 | -6% | -1% | 27 | -9% | 2% | 12
Cn1cc(C(=O)CCl)c2ccccc21 | ? | nt | nt | 0.063µM* | 1% | nt
COc1ccc(NC(=S)NNc2ccc([N+](=O)[O-])cc2S(=O)(=O)Nc2ccc(C)cc2C)cc1 | ? | 14µM* | ? | 4µM* | -14% | nt
CCOCCc1nn2c(=O)cc(COC(=O)c3cccc(C)c3)nc2s1 | -5%[46 µM] | nt | nt | nt | nt | nt
O=C(CSc1nc2ccccc2[nH]1)N/N=C/C=C/c1ccccc1[N+](=O)[O-] | -11% | -10% | -28 | 4.5µM* | 3% | nt
CCOc1ccc(S(=O)(=O)N/N=C2/CCCC(=O)C2)cc1 | -7% | -6% | ? | ? | -1% | nt
CCN(CC)C(=O)c1cccc(-c2ccc(OC)cc2)c1 | ? | 14µM* | 33 | 16% | 0% | 20
COc1ccc(S(=O)(=O)N(C)C)cc1NCC(=O)Nc1cccc(C#N)c1 | nt | nt | nt | 20µM* | 2% | nt
COc1ccccc1/C=C/C1C(C(=O)OCC(C)C)=C(C)N=C2SCCC(=O)N21 (stereo not given) | nt | nt | nt | 22µM* | 1% | nt
C=Cc1ccc(Cn2nc(-c3ccc(C)c(S(=O)(=O)N(CC)CC)c3)ccc2=O)cc1 | 4%[46 µM] | nt | nt | nt | nt | nt
CCOC(=O)c1c(C)[nH]c(-c2csc(C)n2)c1C | nt | nt | nt | 2% | 1% | nt
O=C(c1cccc(F)c1)N1CCC(N2CCOCC2)CC1 | 2% | -8% | 1 | 14µM* | 19% | -6
CCCCCNC(=O)c1c[nH]c2ccc(S(=O)(=O)N3CCC(C)CC3)cc2c1=O | 12%[46 µM] | nt | nt | nt | nt | nt
COc1ccc(NC(=O)Nc2cc(C)ccc2F)cc1 | -1% | -10% | 9 | 6% | -12% | -6
COc1ccc(NC(=O)N2CCCC3(CCN(S(=O)(=O)c4ccccc4)CC3)C2)cc1 | nt | -7% | nt | 14µM* | -2% | nt
Nc1ccc(S(=O)(=O)O)cc1 | nt | -10% | nt | 32µM* | nt | nt
SMILES | Lamin A splicing | HPGD block | PNC assembly inh | ALDH1A1 inh | Luc counter | IMPase cell inh
CCCOc1cccc(C(=O)NC(=S)Nc2ccccc2)c1 | ? | -20% | -20 | 18µM* | 1% | nt
Cc1cccc(N(Cc2cc3ccccc3[nH]c2=O)S(C)(=O)=O)c1 | nt | nt | nt | 24µM* | nt | nt
O=C(CCNS(=O)(=O)c1ccc2c(c1)CCN2C(=O)C1CC1)Nc1ccc(F)cc1F | 1%[46 µM] | nt | nt | nt | nt | nt
CCOC(=O)CNC(=O)CSc1ncnc2c1nnn2-c1ccc(F)cc1 | -9% | -14% | -100* | 9% | -2% | -2
CC(=O)OC[C@@H]1O[C@@H](O/N=C2/C[C@@H](O)[C@@H](O)[C@@H]3[C@@H]4C(=O)N(Cc5ccccc5)C(=O)[C@H]4CC[C@H]23)[C@H](OC(C)=O)[C@H](OC(C)=O)[C@@H]1OC(C)=O | nt | nt | nt | -6%[13.5 µM] | nt | nt
CC(C)C(=O)c1cn(CC(=O)NCc2ccc3c(c2)OCO3)c2ccccc12 | -11% | -17% | 210 | ? | 3% | -3
Cc1cc(C)c(S(=O)(=O)N(CC(=O)NCc2cccnc2)C2CCCCC2)c(C)c1 | -1% | -8% | -88* | 15% | -2% | -1
Cc1ccnc(N2C(=O)c3ccccc3C2O)c1 (stereo not given) | -11% | -4% | -24 | 3% | 11µM* | 1
O=C(NC(=S)NC1CCSC1=O)c1ccccc1 (stereo not given) | -6% | -7% | 12 | 2% | -2% | nt
O=C(O)CCCCCNC(=O)/C=C/c1ccco1 | 24%[46 µM] | nt | nt | 2% | -2% | nt
Cc1cccc(-c2nc(CSc3nc4c(c(=O)[nH]3)CCC4)c(C)o2)c1 | ? | 2.8µM* | 56 | -2% | 9% | nt
CCn1nc(C)c(CCN(C)C(=O)Nc2ccc(C)c(Cl)c2)c1C | -4%[46 µM] | nt | nt | nt | nt | nt
COCC(=O)Nc1cc(Cl)ccc1C | ? | nt | nt | ? | -1% | nt
COCCNC(=O)COC(=O)c1nsc(Cl)c1Cl | -9%[0.0737 µM] | -10% | -109* | ? | 1% | 1
N#C/C(=C\c1ccc(-c2ccc(C(=O)O)cc2)o1)C(=O)NCC1CCCO1 (stereo not given) | -3% | ? | -11 | ? | 0% | nt
Cc1cc(=O)n(CC(=O)NCCC(C)C)c2c1c(C)nn2C | -5%[46 µM] | nt | nt | nt | nt | nt
CN(C)c1nc(OCCNC(=O)Nc2ccccc2)nc(N2CCOCC2)n1 | -14% | -4% | 1 | 2% | 2% | -5
CCOC(=O)C1CCN(c2c(NCc3ccc(C(=O)NCCC(C)C)cc3)c(=O)c2=O)CC1 | 6% | 3.5µM* | 54 | -12% | -5% | 3
Cc1oc2cc(O)cc(C)c2c(=O)c1-c1cnn(-c2ccccc2)c1 | 13% | ? | -115* | ? | 1% | 9
COc1ccc(CNC(=O)Nc2cn(CC(C)C)c(=O)c3ccccc23)cc1 | 6%[46 µM] | nt | nt | nt | nt | nt
Cc1cccc(Nc2nc(N)nc(CN3CCN(Cc4ccc5c(c4)OCO5)CC3)n2)c1 | ? | -7% | 36 | 14µM* | 5% | 7
Cc1ccc(CNC(=O)c2ccc(Br)o2)cc1 | -4% | 3.2µM* | 25 | 16µM* | -6% | 2
O=C(CC1SC(=O)N(c2ccccc2)C1=O)Nc1ccccc1 (stereo not given) | 3% | ? | ? | 8.9µM* | -6% | 1
CCOC(=O)C1=C(CN2CCN(c3ccc(OC)cc3)CC2)NC(=O)NC1c1ccc(OC)cc1 (stereo not given) | 4%[46 µM] | nt | nt | nt | nt | nt
CN(C)c1ccc(-c2cc(NCc3cccnc3)ncn2)cc1 | 4% | ? | nt | ? | -3% | nt
